The nature of test [1]: AP1 Signaling Pathway (AID 357).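 Further: ME-180 reporter cells stimulated with EGF at its EC50 level; on the % scale 0 is the no-effect control and ±100 the full control effect.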 The conditions noted are these: ME-180 AP-1-bla reporter, EGF-induced, beta-lactamase ratio, 5 h. A digest of the protocol:
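A ratiometric CCF4 readout (405 nm excitation; 460 and 530 nm emission) quantified AP-1-driven beta-lactamase in ME-180 cells after 5 h with compound and EC50 EGF; AC50 values were derived for activators and inhibitors.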

Test [2] deals with Cytochrome P450 1A2 (Homo sapiens) (UniProt P05177). The test can be described thus: p450-cyp1a2 (AID 410; calls by dose curve; further: potency means the concentration at half of the fitted maximal effect;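 on activity change, negative = inhibition: -100% = full effect of reference inhibitor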). As to conditions: recombinant CYP1A2, luciferin-ME demethylation, luminescence; series mostly up to 25.6 µM. A digest of the protocol: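 Luminescent readout of luciferin formed from Luciferin-ME by human CYP1A2; data normalized against complete inhibition by 57 uM furafylline. Enzyme 20nM, substrate 100uM at Km, 100mM KPO4 buffer, 60 min reaction at room temperature.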
Chain of Cytochrome P450 1A2 (Homo sapiens) (P05177 whole entry, looked up): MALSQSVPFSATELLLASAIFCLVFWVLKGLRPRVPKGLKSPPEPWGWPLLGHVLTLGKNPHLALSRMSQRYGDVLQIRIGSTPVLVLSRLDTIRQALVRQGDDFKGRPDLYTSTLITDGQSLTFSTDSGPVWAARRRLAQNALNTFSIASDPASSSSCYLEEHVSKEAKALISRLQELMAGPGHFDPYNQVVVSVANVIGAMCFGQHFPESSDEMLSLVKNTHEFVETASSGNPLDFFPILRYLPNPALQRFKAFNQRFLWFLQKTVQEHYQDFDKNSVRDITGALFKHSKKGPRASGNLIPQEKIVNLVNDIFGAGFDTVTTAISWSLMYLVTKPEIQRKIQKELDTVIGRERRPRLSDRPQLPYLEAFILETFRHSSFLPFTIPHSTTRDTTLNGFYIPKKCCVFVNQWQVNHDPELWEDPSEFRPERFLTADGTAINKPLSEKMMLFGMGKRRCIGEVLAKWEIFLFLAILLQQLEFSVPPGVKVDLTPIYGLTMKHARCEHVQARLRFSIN

Test [3] can be described thus: NFAT Signaling Pathway (AID 444).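 Further: carbachol stimulus at about its EC50 of 1 µM final; on the % scale 0 is the no-effect control and ±100 the full control effect.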 As to conditions: Jurkat NFAT-bla M1, carbachol, beta-lactamase ratio, 5 h. The method in brief: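 Jurkat cells with NFAT-driven β-lactamase reporter and co-expressed M1 receptor, stimulated with carbachol (final 1 uM, ~EC50), compound titration, 5 h at 37 °C. CCF4 loaded 1 h at RT; 460/530 nm ratio gave %activity and AC50.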
A short description of test [4]: Stat Signaling Pathway (AID 446).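 Further: ME-180 cervical cancer cells given 40 pM IL-6 alongside compound; SIE-controlled beta-lactamase reporter measured as 460/530 nm FRET emission ratio; on the % scale 0 is the no-effect control and ±100 the full control effect.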 As to conditions: ME-180 (cervical carcinoma) SIE beta-lactamase reporter, IL-6 stimulated, 5 h. A digest of the protocol:
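ME-180 SIE-bla cells; overnight plating; cpd + IL-6 40 pM, 5 h, 37 C; LiveBLAzer 2.5 h RT; 460/530 nm emission ratio. Normalized to 300 pM IL-6 and 125 nM JAK inhibitor controls.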

Test [5] has as its target Glucocorticoid receptor (Homo sapiens) (UniProt P04150). Kind of test: GR-GFP Redistribution (AID 450;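 active means compounds whose dose series gives a full or clear partial fitted curve of increased nuclear translocation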; further: potency means the concentration at half of the fitted maximal effect). The conditions noted are these: U2OS GR-GFP nuclear translocation, laser cytometry, 2 h.
Test [6] shares this target. The test can be described thus: GR-EFC Redistribution (AID 451; calls by dose curve; further: potency means the concentration at half of the fitted maximal effect). The conditions noted are these: CHO-K1 GR-EFC translocation, beta-gal luminescence, 2 h. A digest of the protocol:
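CHO-K1 cells expressing nuclear EA and GR-ED fragments of b-gal; compounds titrated up to 46 uM final, 2 h at 37 C. GR nuclear translocation read as complemented b-gal luminescence after 1 h RT detection.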

Test [7] concerns the target Mitogen-activated protein kinase 10 (Mus musculus) (UniProt Q61831). The test can be described thus: JNK3 AlphaScreen Assay (AID 530).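 Further: kinase came from lysate of stimulated human HepG2 cells; signal reports phosphorylation of biotinylated GST-cJun 1-79 at Ser73 with 10 µM ATP; on the % scale 0 is the no-effect control and ±100 the full control effect.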 The conditions noted are these: JNK3 lysate, c-Jun phosphorylation; series mostly up to 57.1 µM. A digest of the protocol:
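Pre-activated (IL-1β/TNFα) JNK3 in HepG2 lysates phosphorylates biotin-GST-cJun(1-79), 10 uM ATP; anti-phospho-cJun(Ser73) AlphaScreen read at room temperature, pH 7.6 Tris buffer. Compounds pre-incubated 15 min as titrations.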

Test [8] is described as follows: Cell Viability - BJ (AID 421; calls by dose curve;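 further: potency means the concentration at half of the fitted maximal effect; cells exposed to compound for 40 hours at 37 °C before readout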). As to conditions: BJ fibroblast viability, qHTS. The method in brief:
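Luminescent ATP signal (CellTiter-Glo, 20 min at room temperature) served as the read-out of viable BJ cells after 40 hours of compound treatment. Responses were scaled between DMSO and 100 uM tamoxifen, and AC50 values were obtained by Hill modeling.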

Test [9] in a line: Cell Viability - Jurkat (AID 426;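 active means dose-dependent loss of cell ATP signal giving a full or clear fitted curve, ranked by lower potency value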; further: potency means the concentration at half of the fitted maximal effect). The conditions noted are these: qHTS. The method in brief: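 qHTS, 1536-well; Jurkat E6-1, 5000 cells/well, complete medium; cpd 40 hr, 37 °C; CellTiter-Glo 20 min RT; luminescence. AC50 by Hill fit.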
Test [10] can be described thus: Cell Viability - Hek293 (AID 427;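 active means compounds whose dose-response curve shows a full or clear partial loss of cell viability, called from curve shape rather than a numeric limit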;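 further: potency means the concentration at half of the fitted maximal effect; cells exposed to compound for 40 hours at 37 °C before reading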). The conditions noted are these: qHTS. A digest of the protocol: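 Luminescent ATP read-out (CellTiter-Glo, 20 min RT) after 40 hr compound exposure at 37 °C in complete medium. Signal normalized to DMSO (basal) and 100 uM tamoxifen (100% inhibition); concentration-response fitted with the standard Hill equation to give AC50.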
A short description of test [11]: Cell Viability - HepG2 (AID 433; calls by dose curve;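 further: potency means the concentration at half of the fitted maximal effect; potency for ATP loss meaning cytotoxicity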). As to conditions: qHTS. A digest of the protocol: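 HepG2 cells, 1500 per well, treated 40 hr at 37 °C in complete medium; viability from intracellular ATP by CellTiter-Glo luminescence. Normalized to DMSO and 100 uM tamoxifen; AC50 from Hill fit of qHTS concentration-response.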
Test [12] is described as follows: Cell Viability - MRC5 (AID 434; calls by dose curve;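 further: potency means the concentration at half of the fitted maximal effect; potency reflects cytotoxicity seen as loss of intracellular ATP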). The conditions noted are these: MRC5 lung fibroblast viability, qHTS. The method in brief:
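MRC5 normal human lung fibroblasts, 1500 cells/well, exposed to compound for 40 hr at 37 C. Cellular ATP was read by CellTiter-Glo luminescence; data normalized to DMSO and 100 uM tamoxifen, with AC50 from Hill fits.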

A short description of test [13]: Cell Viability - SK-N-SH (AID 435; calls by dose curve;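 further: potency means the concentration at half of the fitted maximal effect; compound exposure lasted 40 h at 37 °C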). As to conditions: SK-N-SH neuroblastoma cell viability qHTS. The method in brief: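 SK-N-SH neuroblastoma cells (1500/well) treated 40 h at 37 °C in complete medium; viability read as cellular ATP by CellTiter-Glo luminescence. Normalized to DMSO and 100 uM tamoxifen; AC50 from Hill fits of qHTS concentration-response.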
Test [14] is described as follows: Cell Viability - NIH 3T3 (AID 541; active means well fitted curve in the direction sought with a large enough effect; an effect the other way counts as inactive or inconclusive;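 further: plate controls were DMSO alone for no effect and tamoxifen positive control for full effect; nearly all actives have a fitted effect of over 25% in size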). The conditions noted are these: NIH 3T3 cell viability, qHTS; activity change, negative = cytotoxicity: at 92.2 µM (top of the series). A digest of the protocol: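 Luminescent ATP signal (CellTiter-Glo) served as the viability read-out after NIH 3T3 cells were exposed to compounds over a concentration range for 40 hr at 37 °C. Hill-equation modelling of concentration-response data gave AC50.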

A short description of test [15]: Cell Viability - HUV-EC-C (AID 542; active means well fitted curve in the direction sought with a large enough effect; an effect the other way counts as inactive or inconclusive; further: on the % scale 0 is the no-effect control and ±100 the full control effect; nearly all actives have a fitted effect of over 35% in size). The conditions noted are these: HUV-EC-C endothelial cell viability, qHTS; series mostly up to 92.2 µM. The method in brief:
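qHTS cytotoxicity: HUV-EC-C, 1000 cells/well, 5 hr settle, compound 40 hr 37 °C, CellTiter-Glo, luminescence. AC50 via Hill equation.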

The nature of test [16]: Cell Viability - H-4-II-E (AID 543; active means well fitted curve in the direction sought with a large enough effect; an effect the other way counts as inactive or inconclusive; further: on the % scale 0 is the no-effect control and ±100 the full control effect; nearly all actives have a fitted effect of over 35% in size). The conditions noted are these: H-4-II-E rat hepatoma viability; series mostly up to 92.2 µM. A digest of the protocol:
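Luminescent ATP signal (CellTiter-Glo) served as the viability read-out, with cytotoxicity seen as a concentration-dependent ATP drop. Cells were treated for 40 hours in complete medium. AC50 values derive from Hill-equation modelling.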

A short description of test [17]: Cell Viability - SH-SY5Y (AID 544; active means well fitted curve in the direction sought with a large enough effect; an effect the other way counts as inactive or inconclusive;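 further: 0% = DMSO alone and -100% = 100 µM tamoxifen; nearly all actives have a fitted effect of over 55% in size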). The conditions noted are these: SH-SY5Y neuroblastoma cell viability; series mostly up to 92.2 µM. A digest of the protocol: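 Luminescent ATP read-out (CellTiter-Glo) measures loss of viable SH-SY5Y neuroblastoma cells after 40 hr compound exposure at 37 °C. AC50 values derive from standard Hill modelling of qHTS concentration-response data.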

Test [18] can be described thus: Cell Viability - Renal Proximal Tubule (AID 545; active means well fitted curve in the direction sought with a large enough effect; an effect the other way counts as inactive or inconclusive;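 further: 0% = DMSO only and -100% = 100 µM tamoxifen; nearly all actives have a fitted effect of over 40% in size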). The conditions noted are these: renal proximal tubule cells viability, primary cells of rat origin; series mostly up to 91.7 µM. The method in brief:
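Rat renal proximal tubule primary cells, 1000/well, exposed to compounds for 40 hr at 37 °C in complete medium; cellular ATP read by CellTiter-Glo luminescence. AC50 from concentration-response fitted with standard Hill equation.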

Test [19] can be described thus: Cell Viability - Mesenchymal (AID 546; active means well fitted curve in the direction sought with a large enough effect; an effect the other way counts as inactive or inconclusive;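 further: cells exposed to compound for 40 hours before reading; 0% = DMSO only and -100% = 100 µM tamoxifen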). The conditions noted are these: mesenchymal cells viability, qHTS; series mostly up to 91.7 µM. The method in brief:
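Human kidney mesenchymal cells from normal renal glomeruli, 1000 cells/well, rested 5 hr at 37 °C, then treated 40 hr at 37 °C in complete medium. Cellular ATP read by CellTiter-Glo luminescence; AC50 from Hill-equation fits.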

Values joined by “and” are separate entries in the source; they are usually repeats but may differ in a detail not shown here. Equal entries are not always repeated. Inconclusive results are not listed. Some compounds were tested as several samples or in several runs, with calls that do not always agree. Active and inactive are the calls of the source. Unless noted, the call rests on the fitted dose curve; in most records, active means well fitted curve in either direction with a large enough effect (not every such curve was filed as active); inconclusive means small, poorly fitted or top-dose-only effect, or another doubt; inactive means flat fitted curve, though single readings scatter.

Chain of Glucocorticoid receptor (Homo sapiens) (P04150 whole entry, looked up): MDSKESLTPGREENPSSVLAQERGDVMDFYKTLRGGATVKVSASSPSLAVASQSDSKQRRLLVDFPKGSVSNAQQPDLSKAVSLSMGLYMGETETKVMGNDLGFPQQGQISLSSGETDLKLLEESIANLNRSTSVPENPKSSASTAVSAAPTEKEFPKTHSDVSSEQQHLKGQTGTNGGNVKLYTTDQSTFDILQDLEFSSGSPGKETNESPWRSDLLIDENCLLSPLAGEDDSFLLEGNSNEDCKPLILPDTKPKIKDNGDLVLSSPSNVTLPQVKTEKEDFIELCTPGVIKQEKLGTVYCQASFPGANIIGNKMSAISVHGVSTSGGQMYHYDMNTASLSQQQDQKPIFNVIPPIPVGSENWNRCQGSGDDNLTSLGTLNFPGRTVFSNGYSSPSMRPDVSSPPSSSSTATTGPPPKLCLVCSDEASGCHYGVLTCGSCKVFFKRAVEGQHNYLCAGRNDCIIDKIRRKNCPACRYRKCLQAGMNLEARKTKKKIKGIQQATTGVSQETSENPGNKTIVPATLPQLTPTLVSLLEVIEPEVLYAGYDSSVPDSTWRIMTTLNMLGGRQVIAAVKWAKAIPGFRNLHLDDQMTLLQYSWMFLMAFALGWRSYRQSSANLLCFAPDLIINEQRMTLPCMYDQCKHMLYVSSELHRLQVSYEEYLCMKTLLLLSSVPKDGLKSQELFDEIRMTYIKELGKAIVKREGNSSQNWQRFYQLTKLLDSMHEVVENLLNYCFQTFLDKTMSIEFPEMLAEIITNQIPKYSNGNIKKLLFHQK

`CCOc1ccc2ccccc2c1C(=O)N[C@@H]1C(=O)N2[C@@H]1SC(C)(C)[C@@H]2C(=O)O`: the activity change, negative = inhibition in test [1] (at 17.2 µM (top of the series)) was 0.437% (inactive); in [3] (at 17.2 µM (top of the series)) it was 1.54% (inactive). The Potency entry in test [2] and in [7] was “inactive” each time. Further, in test [4] (at 17.2 µM (top of the series)), the activity, negative = inhibition was 2.51% (inactive). Further, the Potency in [5] and in test [6] was > 20.6 µM (inactive) each time.

Turning to `CCCCOC(=O)c1ccc(O)cc1`, the activity change, negative = inhibition in test [1] (at 17.2 µM (top of the series)) is -21.4% (inactive); in test [3] (at 17.2 µM (top of the series)), -15% (inactive). The Potency in [2] was 79.4 nM (active); in [8] it was > 92 µM (inactive); in [9], > 92 µM (inactive); in test [10], > 92 µM (inactive); in [11] it was > 92 µM (inactive); in test [12], > 92 µM (inactive). Also, the Potency in test [13] was > 92 µM (inactive); in [5] it was > 20.6 µM (inactive); in test [6], > 20.6 µM (inactive). In [4] (at 17.2 µM (top of the series)), the activity, negative = inhibition was -9.98% (inactive). Further, the Potency entry in [7], in test [14], in test [15], in test [16], in [17] and in test [18] was “inactive” in each case. Further, the compound was classed as inactive in [19].

With `CC1=C(CC(=O)O)c2cc(F)ccc2/C1=C\c1ccc(S(C)=O)cc1` (stereo not given), the activity change, negative = inhibition was 6.13% (inactive) in test [1] (at 17.2 µM (top of the series)), -0.0105% (inactive) in test [1] (at 38 µM (top of the series)) and 2.92% (inactive) in [3] (at 38 µM (top of the series)). Further, the Potency is 12.6 µM (active) and 3.98 µM (active) in test [2]; > 46 µM (inactive) and > 20.6 µM (inactive) in [5]; > 46 µM (inactive) and > 20.6 µM (inactive) in test [6]. Besides, the results for the activity, negative = inhibition in test [4] (at 17.2 µM (top of the series)) and in test [4] (at 38 µM (top of the series)) were 0.939% (inactive) and 9.67% (inactive), respectively.

As for `COc1ccc2c(c1)C(=O)N(CCc1ccc(S(=O)(=O)NC(=O)NC3CCCCC3)cc1)C(=O)C2(C)C`, the activity change, negative = inhibition in [1] (at 17.2 µM (top of the series)) is 12.1% (inactive). In addition, the Potency entry in test [2] and in [7] was “inactive” throughout. For the same compound, the activity, negative = inhibition in test [4] (at 17.2 µM (top of the series)) was -7.41% (inactive). Also, the Potency in test [5] and in [6] was > 20.6 µM (inactive) each time.

As to `CCCn1cnc2c1c(=O)n(CCCCC(C)=O)c(=O)n2C`, the results for the activity change, negative = inhibition in [1] (at 38 µM (top of the series)) and in test [3] (at 38 µM (top of the series)) were -2.42% (inactive) and 9.62% (inactive), respectively. Further, the Potency in [2] was 12600 nM (active); in test [5] it was > 46 µM (inactive); in test [6] it was > 46 µM (inactive). For the same compound, in test [4] (at 38 µM (top of the series)), the activity, negative = inhibition is 10.7% (inactive). Moreover, in [7], the Potency entry was “inactive”.

With `Nc1ccc(S(=O)(=O)Nc2ccc(Cl)nn2)cc1`, the activity change, negative = inhibition is 7.06% (inactive) in [1] (at 17.2 µM (top of the series)) and 9.43% (inactive) in [3] (at 17.2 µM (top of the series)). The Potency entry in [2] and in test [7] was “inactive” each time. The activity, negative = inhibition in [4] (at 17.2 µM (top of the series)) is -3.21% (inactive).

`Cc1cc(N)c2ccccc2[n+]1CCCCCCCCCC[n+]1c(C)cc(N)c2ccccc21`: the values for the activity change, negative = inhibition in test [1] (at 17.2 µM (top of the series)) and in test [3] (at 38 µM (top of the series)) were -20.8% (inactive) and -78.7% (active), respectively. Further, the Potency entry was “inactive and 10 µM (active) and 15.8 µM (active)” in test [2]; > 46 µM (inactive) and > 20.6 µM (inactive) in [5]; > 46 µM (inactive) and > 20.6 µM (inactive) in [6]. Besides, the activity, negative = inhibition in [4] (at 17.2 µM (top of the series)) is -1.05% (inactive); in test [4] (at 38 µM (top of the series)), -10.8% (inactive). For the same compound, the Potency result in test [7] is “inactive”.

The values above are taken from PubChem BioAssay (NCATS).
